Results: PubChem BioAssay (Tox21)
Activity calls are given as the source filed them. A call without a number means that no potency is given here. Calls come from the whole dose curve; as a rule, active = well fitted curve in the direction sought with a large enough effect in the repeat runs; inconclusive = weak or mixed curves; inactive = flat fitted curve, though single readings scatter.

Experiment: qHTS assay to test for compound auto fluorescence at 460 nm (blue) in HepG2 cell free culture (AID 720685)
Details: Cell-free culture medium, blue autofluorescence 405/460 nm; series mostly up to 91.3 µM
Method in brief: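 Compound (23 nL) or DMSO pinned into cell-free MEM with 10% FBS; blue fluorescence read at 405/460 nm excitation/emission, expressed as auto-fluorescence equivalency to triamterene.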

Row | SMILES | Potency | fluorescence, % of fluorescent control
1 | C=C(C)C(=O)OC(C)C | inactive | 
2 | CCCCCCCCN(C)C | inactive | 
3 | CC[C@H](C)[C@H](N)C(=O)O | inactive | 
4 | CCN(CC)CCc1nc(-c2ccccc2)no1 |  | -0.0109% [at 18.6 µM] (inactive)
5 | CCCCCCCCCCCCCCCC(=O)OC/C=C(C)/C=C/C=C(C)/C=C/C1=C(C)CCCC1(C)C | inactive | 
6 | CCOC(=O)CC(=O)c1cc(F)c(Cl)nc1Cl | inactive | 
7 | CC(=O)O[C@H]1C[C@@H]2CC[C@@H]3[C@H](CC[C@@]4(C)[C@H]3C[C@H]([N+]3(C)CCCCC3)[C@@H]4OC(C)=O)[C@@]2(C)C[C@@H]1N1CCCCC1 | inactive | 
8 | Cc1ccc(C)o1 | inactive | 
9 | COc1ccc2[nH]c(S(=O)Cc3ncc(C)c(OC)c3C)nc2n1 (configuration not stated) | inactive | 
10 | NC(=S)N/N=C/c1cccnc1 | inactive | 
11 | CC(C)c1ccccc1C(C)C | inactive | 
12 | NCc1ccccc1 | inactive | 
13 | CC(C)(C)c1ccc(S)cc1 | inactive | 
14 | COc1ccccc1OC(=O)Oc1ccccc1OC | inactive | 
15 | Cc1c(Cn2ccnc2)c2ccccc2n1CCC(=O)O | inactive | 
16 | O=[N+]([O-])c1cc[n+]([O-])cc1 | inactive | 
17 | CCOc1cc(OCC)c(C(=O)CCC(=O)O)cc1OCC | inactive | 
18 | O=S(=O)(O)c1ccc(O)c2ncccc12 | inactive | 
19 | CC[C@]12CCCN3CCc4c(n(c5ccccc45)C(=O)C1)[C@@H]32 |  | 0.043% [at 18.6 µM] (inactive)
20 | CC(C)(C)C(=O)OCOP(=O)(COCCn1cnc2c(N)ncnc21)OCOC(=O)C(C)(C)C | inactive | 
21 | N#CCc1cccc(C(F)(F)F)c1 | inactive | 
22 | O=C=NC1CCC(CC2CCC(N=C=O)CC2)CC1 (configuration not stated) | inactive | 
